Laboratory results: the supplement of paper PMC9694430

Key:
Test in all cases: thermal shift delta Tm vs DMSO control; higher = stronger stabilization (binding)
Settings in all cases: 12.5 µM; protein concentration 2 µM
LOC_OS02G45750-cb003 = tested on: LOC_OS02G45750-cb003
Procedure, shortened: (§1)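 Rice kinase domain constructs were expressed in E. coli, purified, and tested by differential scanning fluorimetry with compound added in DMSO. Each well of a 96-well plate held 19.5 μl of 2 μM kinase in 100 mM potassium phosphate pH 7.5, 150 mM NaCl, 10% glycerol and 5 × SYPRO Orange, and fluorescence was read from 25°C to 95°C at 0.05°C/s. The melting temperature shift is the mean of triplicates, taken against protein with DMSO alone after Boltzmann fitting.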

LOC_OS02G54510-cb004 = tested on: LOC_OS02G54510-cb004
Procedure, shortened: as §1

LOC_OS03G04050-cb001 = tested on: LOC_OS03G04050-cb001
Procedure, shortened: as §1

LOC_OS03G12390-cb001 = tested on: LOC_OS03G12390-cb001
Procedure, shortened: as §1

LOC_OS03G27990-cb004 = tested on: LOC_OS03G27990-cb004
Procedure, shortened: as §1

LOC_OS03G50450-cb001 = tested on: LOC_OS03G50450-cb001
Procedure, shortened: as §1

LOC_OS03G50810-cb003 = tested on: LOC_OS03G50810-cb003
Procedure, shortened: as §1

LOC_OS04G35114-cb001 = tested on: LOC_OS04G35114-cb001
Procedure, shortened: as §1

LOC_OS04G38480-cb003 = tested on: T1, LOC_OS04G38480-cb003
T1 sequence (whole entry): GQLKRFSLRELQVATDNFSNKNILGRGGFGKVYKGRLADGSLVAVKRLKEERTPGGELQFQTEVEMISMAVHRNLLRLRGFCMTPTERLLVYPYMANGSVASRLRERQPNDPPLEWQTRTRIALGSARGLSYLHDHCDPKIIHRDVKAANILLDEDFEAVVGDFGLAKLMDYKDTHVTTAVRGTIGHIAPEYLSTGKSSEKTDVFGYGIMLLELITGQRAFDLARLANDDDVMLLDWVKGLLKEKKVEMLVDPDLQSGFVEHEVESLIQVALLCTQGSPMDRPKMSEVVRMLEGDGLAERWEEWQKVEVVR
Procedure, shortened: as §1

LOC_OS04G41100-cb001 = tested on: T2, LOC_OS04G41100-cb001
T2 sequence (whole entry): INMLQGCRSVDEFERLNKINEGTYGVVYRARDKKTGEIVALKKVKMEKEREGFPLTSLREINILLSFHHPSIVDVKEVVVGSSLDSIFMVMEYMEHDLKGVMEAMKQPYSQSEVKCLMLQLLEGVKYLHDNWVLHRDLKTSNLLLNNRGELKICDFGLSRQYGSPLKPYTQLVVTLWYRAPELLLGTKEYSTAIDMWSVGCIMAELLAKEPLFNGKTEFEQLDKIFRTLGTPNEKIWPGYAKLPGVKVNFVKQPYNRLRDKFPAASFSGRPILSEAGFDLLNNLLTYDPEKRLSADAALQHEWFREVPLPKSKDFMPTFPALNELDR
Procedure, shortened: as §1

Structure (SMILES)	thermal shift delta Tm (LOC_OS02G45750-cb003) [°C]	thermal shift delta Tm (LOC_OS02G54510-cb004) [°C]	thermal shift delta Tm (LOC_OS03G04050-cb001) [°C]	thermal shift delta Tm (LOC_OS03G12390-cb001) [°C]	thermal shift delta Tm (LOC_OS03G27990-cb004) [°C]	thermal shift delta Tm (LOC_OS03G50450-cb001) [°C]	thermal shift delta Tm (LOC_OS03G50810-cb003) [°C]	thermal shift delta Tm (LOC_OS04G35114-cb001) [°C]	thermal shift delta Tm (LOC_OS04G38480-cb003) [°C]	thermal shift delta Tm (LOC_OS04G41100-cb001) [°C]
Cn1cc(-c2cnn3c(N)c(Br)c([C@@H]4CCCNC4)nc23)cn1	2.88	0.55	0.3	0.78	0.85	0.38	1.12	1.17	2.62	0.97
FC(F)(F)c1ccc(Nc2nc3ccc(Oc4ccnc(-c5ncc(C(F)(F)F)[nH]5)c4)cc3[nH]2)cc1 [Raf265 derivative]	1.97	0.28	0.92	1.89	0.72	1.24	1.68	0.2	2.16	1.09
O=C1c2ccc(Nc3ccc(F)cc3F)cc2CCc2ccc(OC[C@H](O)CO)cc21 [Skepinone-L]	0.45	-0.21	-0.01	-0.61	0.11	0.06	-0.16	1.82	1.25	0.53
Cc1cnc(NC(=O)Nc2cc(Br)c(C)cc2OC[C@@H]2CNCCO2)cn1	2.48	0.18	0.38	0.98	0.74	0.51	2.11	1.71	0.59	0.37
COc1ncc(-c2ccc3nccc(-c4ccnnc4)c3c2)cc1NS(=O)(=O)c1ccc(F)cc1F	1.38	0.45	0.9	0.76	0.69	1.26	1.09	2.35	1.39	0.74
C=CC(=O)N1CCC(Oc2cc3c(Nc4ccc(Cl)c(Cl)c4F)ncnc3cc2OC)CC1 [Poziotinib (HM781-36B)]	2.04	1.05	0	3.61	0.49	1.57	0.16	4.23	1.12	0.18
NC(=O)c1ccc2nc(-c3ccc(Oc4ccc(Cl)cc4)cc3)[nH]c2c1 [Chk2 Inhibitor II (BML-277)]	-1.27	-0.11	0.47	0.95	0.3	0.23	0.22	0.43	0.19	-0.49
O=c1nc(N2CCOCC2)oc2c(-c3cccc4c3sc3ccccc34)cccc12	0.04	-0.35	-0.14	-0.44	-0.35	0.04	-0.24	-0.68	0.64	0.24
COc1cc2ccc(=O)oc2cc1O [Scopoletin]	0.7	0.13	0.44	0.02	0.3	0.69	0.22	0.41	0.05	0.47
O=c1c(O)c(-c2ccc(O)c(O)c2)oc2cc(O)cc(O)c12 [Quercetin]	3.32	0.4	0.73	5.69	2.91	2.18	2.6	4.71	3.37	0.61
